Data taken from the supplement of paper PMC12669032.

Key:
Test in all cases: growth AUC relative to DMSO control (median of replicates) (fraction); higher = more growth (less inhibition), active = hit call of the paper
Details in all cases: 20 µM; 24 h;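 active = AUC reduced over 20% with Padj below 0.05 in at least 2 of 3 replicates; inactive = otherwise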
Akkermansia muciniphila = system: Akkermansia muciniphila
Procedure, shortened: (§1)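 Gut bacteria were grown singly in mGAM at 37 °C without oxygen, from OD600 0.05, alongside 20 µM compound in 1% DMSO, and OD600 was read each hour for 24 h. Area under the growth curve was normalised to the median of solvent-only wells per plate, or to row and column medians on the industrial chemical plate. The minimum OD was set to 0 beforehand, and the reported value is the median of three biological replicates grown on separate days.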

Bacteroides caccae = system: Bacteroides caccae
Procedure, shortened: as §1

Bacteroides clarus = system: Bacteroides clarus
Procedure, shortened: as §1

Bacteroides dorei = system: Bacteroides dorei
Procedure, shortened: as §1

Bacteroides stercoris = system: Bacteroides stercoris
Procedure, shortened: as §1

[1] = system: Bacteroides thetaiotaomicron
Procedure, shortened: as §1

Bacteroides uniformis = system: Bacteroides uniformis
Procedure, shortened: as §1

[2] = system: Bifidobacterium longum subsp. longum
Procedure, shortened: as §1

Clostridium difficile = system: Clostridium difficile
Procedure, shortened: as §1

Collinsella aerofaciens = system: Collinsella aerofaciens
Procedure, shortened: as §1

Coprococcus comes = system: Coprococcus comes
Procedure, shortened: as §1

Escherichia coli ED1a = system: Escherichia coli ED1a
Procedure, shortened: as §1

Escherichia coli IAI1 = system: Escherichia coli IAI1
Procedure, shortened: as §1

Eubacterium rectale = system: Eubacterium rectale
Procedure, shortened: as §1

[3] = system: Fusobacterium nucleatum subsp. animalis
Procedure, shortened: as §1

Lactobacillus gasseri = system: Lactobacillus gasseri
Procedure, shortened: as §1

Lactobacillus paracasei = system: Lactobacillus paracasei
Procedure, shortened: as §1

Odoribacter splanchnicus = system: Odoribacter splanchnicus
Procedure, shortened: as §1

[4] = system: Parabacteroides distasonis
Procedure, shortened: as §1

Parabacteroides merdae = system: Parabacteroides merdae
Procedure, shortened: as §1

Measured: growth AUC

c1ccc2cc3c(ccc4ccccc43)cc2c1
inactive: Akkermansia muciniphila 1.01 | Bacteroides caccae 0.994 | Bacteroides clarus 1 | Bacteroides dorei 0.993 | Bacteroides stercoris 0.994 | [1] 1.01 | Bacteroides uniformis 1.01 | [2] 0.962 | Clostridium difficile 0.992 | Collinsella aerofaciens 1 | Coprococcus comes 1 | Escherichia coli ED1a 0.999 | Escherichia coli IAI1 0.994 | Eubacterium rectale 1.08 | [3] 1.01 | Lactobacillus gasseri 0.969 | Lactobacillus paracasei 1 | Odoribacter splanchnicus 0.992 | [4] 0.961 | Parabacteroides merdae 0.995

O.O=C(Nc1ccc([N+](=O)[O-])cc1Cl)c1cc(Cl)ccc1O
inactive: Akkermansia muciniphila 0.828 | Collinsella aerofaciens 0.865 | Coprococcus comes 0.884 | Escherichia coli ED1a 1 | Escherichia coli IAI1 0.973 | Eubacterium rectale 0.952 | [3] 0.741
active: Bacteroides caccae 0.0261 | Bacteroides clarus 0.00802 | Bacteroides dorei 0.0256 | Bacteroides stercoris 0.00906 | [1] 0.00758 | Bacteroides uniformis 0.0308 | [2] 0.0965 | Clostridium difficile 0.328 | Lactobacillus gasseri 0.15 | Lactobacillus paracasei 0.3 | Odoribacter splanchnicus 0.039 | [4] 0.0373 | Parabacteroides merdae 0.0254

CN(C)C(=O)Nc1ccc(Cl)c(Cl)c1
inactive: Akkermansia muciniphila 0.951 | Bacteroides caccae 0.995 | Bacteroides clarus 0.975 | Bacteroides dorei 0.981 | Bacteroides stercoris 1.08 | [1] 0.99 | Bacteroides uniformis 0.954 | [2] 1.09 | Clostridium difficile 0.965 | Collinsella aerofaciens 0.992 | Coprococcus comes 1.02 | Escherichia coli ED1a 0.985 | Escherichia coli IAI1 0.963 | Eubacterium rectale 0.978 | [3] 1.02 | Lactobacillus gasseri 0.968 | Lactobacillus paracasei 0.971 | Odoribacter splanchnicus 0.888 | [4] 1.09 | Parabacteroides merdae 0.907

O=C(Nc1ccc(F)cc1)c1cccc(Oc2cccc(C(F)(F)F)c2)n1
inactive: Akkermansia muciniphila 0.978 | Bacteroides caccae 0.964 | Bacteroides clarus 0.886 | Bacteroides dorei 0.895 | Bacteroides stercoris 0.82 | [1] 1 | Bacteroides uniformis 1.02 | [2] 1.04 | Clostridium difficile 0.934 | Collinsella aerofaciens 0.865 | Coprococcus comes 0.993 | Escherichia coli ED1a 0.95 | Escherichia coli IAI1 0.95 | Eubacterium rectale 1.02 | [3] 0.927 | Lactobacillus gasseri 0.87 | Lactobacillus paracasei 0.927 | Odoribacter splanchnicus 1.07 | [4] 0.905 | Parabacteroides merdae 0.911

Cn1cc(C(=O)Nc2ccc(F)cc2-c2ccc(Cl)c(Cl)c2)c(C(F)F)n1
active: [4] 0.741
inactive: Akkermansia muciniphila 0.929 | Bacteroides caccae 0.901 | Bacteroides clarus 0.849 | Bacteroides dorei 0.949 | Bacteroides stercoris 0.826 | [1] 0.872 | Bacteroides uniformis 0.911 | [2] 0.991 | Clostridium difficile 0.983 | Collinsella aerofaciens 0.991 | Coprococcus comes 0.921 | Escherichia coli ED1a 1.01 | Escherichia coli IAI1 0.997 | Eubacterium rectale 0.953 | [3] 0.944 | Lactobacillus gasseri 0.881 | Lactobacillus paracasei 0.968 | Odoribacter splanchnicus 0.865 | Parabacteroides merdae 0.892

CCNc1nc(NC(C)(C)C)nc(OC)n1
inactive: Akkermansia muciniphila 0.972 | Bacteroides caccae 0.985 | Bacteroides clarus 0.998 | Bacteroides dorei 0.992 | Bacteroides stercoris 1.11 | [1] 0.987 | Bacteroides uniformis 0.985 | [2] 1.02 | Clostridium difficile 0.998 | Collinsella aerofaciens 1.07 | Coprococcus comes 1.03 | Escherichia coli ED1a 1.04 | Escherichia coli IAI1 1.03 | Eubacterium rectale 1.06 | [3] 1.01 | Lactobacillus gasseri 1.03 | Lactobacillus paracasei 1.01 | Odoribacter splanchnicus 1.07 | [4] 1.07 | Parabacteroides merdae 0.99

Nc1ccc(O)cc1
inactive: Akkermansia muciniphila 0.951 | Bacteroides caccae 1 | Bacteroides clarus 1.01 | Bacteroides dorei 0.998 | Bacteroides stercoris 1.11 | [1] 1.01 | Bacteroides uniformis 1.03 | [2] 0.921 | Clostridium difficile 1.01 | Collinsella aerofaciens 1.01 | Coprococcus comes 1.01 | Escherichia coli ED1a 1.06 | Escherichia coli IAI1 1.01 | Eubacterium rectale 1.12 | [3] 1.12 | Lactobacillus gasseri 1.08 | Lactobacillus paracasei 1.08 | Odoribacter splanchnicus 1.05 | [4] 0.954 | Parabacteroides merdae 1.04

COc1ccc(Oc2ccc(NC(=O)N(C)C)cc2)cc1
inactive: Akkermansia muciniphila 0.887 | Bacteroides caccae 1 | Bacteroides clarus 0.958 | Bacteroides dorei 0.98 | Bacteroides stercoris 0.951 | [1] 0.982 | Bacteroides uniformis 0.948 | [2] 0.957 | Clostridium difficile 0.99 | Collinsella aerofaciens 1 | Coprococcus comes 0.992 | Escherichia coli ED1a 0.977 | Escherichia coli IAI1 0.996 | Eubacterium rectale 0.851 | [3] 0.906 | Lactobacillus gasseri 1.11 | Lactobacillus paracasei 1.01 | Odoribacter splanchnicus 0.974 | [4] 0.989 | Parabacteroides merdae 0.943

CN1CCC[C@H]1c1cccnc1
inactive: Akkermansia muciniphila 0.753 | Bacteroides caccae 0.995 | Bacteroides clarus 0.997 | Bacteroides dorei 1.04 | Bacteroides stercoris 1 | [1] 0.984 | Bacteroides uniformis 0.981 | [2] 1.01 | Clostridium difficile 0.951 | Collinsella aerofaciens 1.04 | Coprococcus comes 0.984 | Escherichia coli ED1a 0.99 | Escherichia coli IAI1 1.01 | Eubacterium rectale 0.978 | [3] 0.98 | Lactobacillus gasseri 0.941 | Lactobacillus paracasei 0.991 | Odoribacter splanchnicus 0.989 | [4] 1.02 | Parabacteroides merdae 0.993

Clc1ccc(C(c2ccccc2Cl)C(Cl)Cl)cc1 (stereo not given)
inactive: Akkermansia muciniphila 1.21 | Bacteroides caccae 1.01 | Bacteroides clarus 0.936 | Bacteroides dorei 0.976 | Bacteroides stercoris 0.856 | [1] 0.988 | Bacteroides uniformis 0.943 | [2] 1.03 | Clostridium difficile 1 | Collinsella aerofaciens 0.847 | Coprococcus comes 1.03 | Escherichia coli ED1a 1 | Escherichia coli IAI1 0.978 | Eubacterium rectale 0.952 | [3] 1.01 | Lactobacillus gasseri 0.496 | Lactobacillus paracasei 1.04 | Odoribacter splanchnicus 1.02 | Parabacteroides merdae 0.976
active: [4] 0.615

c1ccc(CNc2ncnc3nc[nH]c23)cc1
inactive: Akkermansia muciniphila 1.07 | Bacteroides caccae 1.02 | Bacteroides clarus 0.992 | Bacteroides dorei 0.983 | Bacteroides stercoris 0.995 | [1] 1.03 | Bacteroides uniformis 1.06 | [2] 0.975 | Clostridium difficile 0.932 | Collinsella aerofaciens 1 | Coprococcus comes 1.06 | Escherichia coli ED1a 0.989 | Escherichia coli IAI1 1.01 | Eubacterium rectale 1.16 | [3] 0.943 | Lactobacillus gasseri 0.956 | Lactobacillus paracasei 1.03 | Odoribacter splanchnicus 1.03 | [4] 1.05 | Parabacteroides merdae 1.02

COCCOc1ccccc1S(=O)(=O)NC(=O)Nc1nc(OC)nc(OC)n1
inactive: Akkermansia muciniphila 1.03 | Bacteroides caccae 0.976 | Bacteroides clarus 0.97 | Bacteroides dorei 0.962 | Bacteroides stercoris 0.92 | [1] 1 | Bacteroides uniformis 1.02 | [2] 1.06 | Clostridium difficile 0.984 | Collinsella aerofaciens 0.908 | Coprococcus comes 0.987 | Escherichia coli ED1a 0.959 | Escherichia coli IAI1 0.97 | Eubacterium rectale 0.983 | [3] 0.983 | Lactobacillus gasseri 0.88 | Lactobacillus paracasei 1.02 | Odoribacter splanchnicus 1.08 | [4] 0.978 | Parabacteroides merdae 0.94

CCCCN(C)C(=O)Nc1ccc(Cl)c(Cl)c1
inactive: Akkermansia muciniphila 0.739 | Bacteroides caccae 0.886 | Bacteroides clarus 0.952 | Bacteroides dorei 0.97 | Bacteroides stercoris 1.16 | [1] 0.899 | Bacteroides uniformis 0.864 | [2] 0.951 | Clostridium difficile 0.943 | Collinsella aerofaciens 1 | Coprococcus comes 1.04 | Escherichia coli ED1a 1.01 | Escherichia coli IAI1 1 | Eubacterium rectale 1.04 | [3] 1.01 | Lactobacillus gasseri 0.965 | Lactobacillus paracasei 0.98 | Odoribacter splanchnicus 0.901 | [4] 0.816 | Parabacteroides merdae 0.932

CCCN(CCC)C(=O)SCC
inactive: Akkermansia muciniphila 0.884 | Bacteroides caccae 1.02 | Bacteroides clarus 0.97 | Bacteroides dorei 1.01 | Bacteroides stercoris 0.942 | [1] 0.998 | Bacteroides uniformis 0.959 | [2] 0.97 | Clostridium difficile 1.03 | Collinsella aerofaciens 0.992 | Coprococcus comes 0.969 | Escherichia coli ED1a 0.967 | Escherichia coli IAI1 1.01 | Eubacterium rectale 0.944 | [3] 0.893 | Lactobacillus gasseri 1.03 | Lactobacillus paracasei 1.02 | Odoribacter splanchnicus 1 | [4] 1.03 | Parabacteroides merdae 0.984

NC(=O)c1c(Cl)cccc1Cl
inactive: Akkermansia muciniphila 0.966 | Bacteroides caccae 0.94 | Bacteroides clarus 1 | Bacteroides dorei 1.01 | Bacteroides stercoris 1.06 | [1] 0.998 | Bacteroides uniformis 0.978 | [2] 1 | Clostridium difficile 0.98 | Collinsella aerofaciens 0.974 | Coprococcus comes 0.984 | Escherichia coli ED1a 1.01 | Escherichia coli IAI1 0.983 | Eubacterium rectale 1.09 | [3] 1.1 | Lactobacillus gasseri 0.917 | Lactobacillus paracasei 1.03 | Odoribacter splanchnicus 1.07 | [4] 0.99 | Parabacteroides merdae 0.996

COc1ccccc1C(=O)NS(=O)(=O)c1ccc(C(=O)NC2CC2)cc1
inactive: Akkermansia muciniphila 0.895 | Bacteroides caccae 1.01 | Bacteroides clarus 0.994 | Bacteroides dorei 1 | Bacteroides stercoris 1.03 | [1] 0.954 | Bacteroides uniformis 0.999 | [2] 0.954 | Clostridium difficile 0.985 | Collinsella aerofaciens 1.02 | Coprococcus comes 0.995 | Escherichia coli ED1a 1.03 | Escherichia coli IAI1 1.02 | Eubacterium rectale 0.97 | [3] 1.01 | Lactobacillus gasseri 1.21 | Lactobacillus paracasei 1 | Odoribacter splanchnicus 0.989 | [4] 1.03 | Parabacteroides merdae 1.01
